Assay [1] is described as follows: qHTS assay to identify aromatase inhibitors - cell viability counter screen (AID 743084).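 Also: cells stimulated with testosterone during compound exposure; nearly all actives have a fitted effect of over 55% in size.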 Also: potency is read from the fitted curve at half-maximal effect. For orientation: Quantitative high-throughput screening tests each substance at several concentrations.
The target of assay [2] is Aryl hydrocarbon receptor (Homo sapiens) (UniProt P35869). Description: qHTS assay to identify small molecule that activate the aryl hydrocarbon receptor (AhR) signaling pathway (AID 743085). Also: nearly all actives have a fitted effect of over 15% in size. Also: potency is read from the fitted curve at half-maximal effect.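 As to activation: HG2L7.5c1 human HepG2 liver cells with stably integrated DRE-driven firefly reporter; series mostly up to about 70 µM.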 In a few lines: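 Steps: seed HepG2-AhR-luc cells; allow 5 h at 37C; pin-transfer test compound or vehicle; incubate 24 h at 37C; add viability dye (30 min, 37C) and read fluorescence; add luciferase substrate (30 min, RT) and read luminescence.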
Sequence of Aryl hydrocarbon receptor (Homo sapiens) (P35869 whole entry, looked up): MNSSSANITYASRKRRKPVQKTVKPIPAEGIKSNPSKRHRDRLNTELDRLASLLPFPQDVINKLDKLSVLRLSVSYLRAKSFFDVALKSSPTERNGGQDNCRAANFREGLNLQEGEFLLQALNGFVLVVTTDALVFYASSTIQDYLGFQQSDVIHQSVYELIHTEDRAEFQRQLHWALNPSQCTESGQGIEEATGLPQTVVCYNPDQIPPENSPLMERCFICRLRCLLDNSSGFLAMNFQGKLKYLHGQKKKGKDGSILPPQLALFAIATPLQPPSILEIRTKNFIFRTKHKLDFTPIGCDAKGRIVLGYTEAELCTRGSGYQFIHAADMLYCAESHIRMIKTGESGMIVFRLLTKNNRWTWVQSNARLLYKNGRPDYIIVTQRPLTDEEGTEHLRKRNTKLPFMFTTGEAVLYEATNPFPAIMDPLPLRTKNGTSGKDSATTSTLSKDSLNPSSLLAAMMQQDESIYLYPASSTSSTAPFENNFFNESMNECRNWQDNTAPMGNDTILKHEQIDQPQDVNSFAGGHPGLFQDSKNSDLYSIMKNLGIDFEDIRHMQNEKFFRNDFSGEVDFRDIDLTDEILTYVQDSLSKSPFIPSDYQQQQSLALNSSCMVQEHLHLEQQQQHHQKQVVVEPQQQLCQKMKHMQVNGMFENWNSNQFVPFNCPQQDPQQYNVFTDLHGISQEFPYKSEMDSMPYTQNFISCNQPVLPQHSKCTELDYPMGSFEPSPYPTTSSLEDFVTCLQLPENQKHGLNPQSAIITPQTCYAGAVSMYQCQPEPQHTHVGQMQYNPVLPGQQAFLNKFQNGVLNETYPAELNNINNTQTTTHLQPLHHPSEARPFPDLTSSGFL

Assay [3] in a line: qHTS assay to identify small molecule that activate the aryl hydrocarbon receptor (AhR) signaling pathway - cell viability counter screen (AID 743086). Also: nearly all actives have a fitted effect of over 45% in size. Also: potency is read from the fitted curve at half-maximal effect. In a few lines:
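HepG2-AhR-luc (HG2L7.5c1) cells, 4000/well, treated 24 h at 37 C with compound; viability measured as CellTiter-Fluor fluorescence after 30 min in the same wells as the luciferase read.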

In assay [4] the target is Peroxisome proliferator-activated receptor gamma (Homo sapiens) (UniProt P37231). Description: qHTS assay to identify small molecule agonists of the peroxisome proliferator-activated receptor gamma (PPARg) signaling pathway (AID 743094; active = well fitted activation curve with a large enough effect in the signal ratio in the repeat runs, not every such curve was filed as active; the % refers to the signal ratio). In a few lines:
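Agonism was assessed in a beta-lactamase reporter system, HEK293H cells with a stably integrated UAS-bla construct under PPARg control; the 17 h treatment at 37C preceded a 1 h room-temperature FRET substrate read.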

A short description of assay [5]: qHTS assay to identify small molecule antagonists of the peroxisome proliferator-activated receptor gamma (PPARg) signaling pathway - cell viability counter screen (AID 743194). Also: nearly all actives have a fitted effect of over 55% in size. Also: potency is read from the fitted curve at half-maximal effect. In a few lines: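 Cytotoxicity counter screen in PPARg-bla HEK293H cells, same wells as reporter assay. Compounds plus 50 nM rosiglitazone (final) for 17 h at 37 C, then viability read by CellTiter-Glo luminescence.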

A short description of assay [6]: qHTS assay for small molecule agonists of the antioxidant response element (ARE) signaling pathway (AID 743202; active = well fitted activation curve with a large enough effect in the signal ratio in the repeat runs, not every such curve was filed as active; the % refers to the signal ratio). In outline: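 HepG2 ARE-bla cells; 16 h treatment at 37 C; FRET-based beta-lactamase fluorescence read after 2 h substrate incubation at room temperature.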
Assay [7] can be described thus: qHTS assay for small molecule agonists of the antioxidant response element (ARE) signaling pathway - cell viability counter screen (AID 743203; calls by dose curve; also: nearly all actives have a fitted effect of over 55% in size; also: potency is read from the fitted curve at half-maximal effect). In a few lines:
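ATP content via CellTiter-Glo luminescence served as the viability measure. Cells: ARE-bla HepG2, 2,000 per well. Exposure: 16 hrs, 37C/5% CO2.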

Assay [8] is described as follows: qHTS assay for small molecule activators of the heat shock response signaling pathway - cell viability counter screen (AID 743209). Also: nearly all actives have a fitted effect of over 50% in size. Also: potency is read from the fitted curve at half-maximal effect. In outline: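 Compounds dissolved in DMSO were added to overnight-plated HSE-bla HeLa cells and left 5 h at 37 C. Cell viability was quantified by luminescence using CellTiter-Glo.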
Assay [9] can be described thus: qHTS assay for small molecule activators of the heat shock response signaling pathway (AID 743210; active = well fitted activation curve with a large enough effect in the signal ratio in the repeat runs, with a control signal flat, not every such curve was filed as active; the % refers to the signal ratio;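 also: HeLa cells with beta-lactamase reporter driven by heat shock elements; series mostly up to about 63 µM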). In a few lines: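 Following overnight attachment, HSE-bla HeLa cells received test compounds for 5 h at 37 C; beta-lactamase activity was then detected via FRET substrate fluorescence.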
A short description of assay [10]: qHTS assay to identify small molecule agonists of the peroxisome proliferator-activated receptor delta (PPARd) signaling pathway - cell viability counter screen (AID 743211). Also: nearly all actives have a fitted effect of over 55% in size. Also: potency is read from the fitted curve at half-maximal effect. In a few lines: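 Viability of GeneBLAzer PPARd UAS-bla HEK293H cells was assessed after 17 h compound incubation at 37C, using CellTiter-Glo reagent added after the reporter read and luminescence recorded 30 min later.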

Assay [11] concerns the target Peroxisome proliferator-activated receptor delta (Homo sapiens) (UniProt Q03181). Briefly: qHTS assay to identify small molecule agonists of the peroxisome proliferator-activated receptor delta (PPARd) signaling pathway (AID 743212; calls by dose curve). In outline: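 Tox21 library screened in GeneBLAzer PPARd UAS-bla HEK293H cells. After compound treatment at 37 C, a FRET-based beta-lactamase substrate was applied for 2 h and fluorescence recorded.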

The nature of assay [12]: qHTS assay to identify small molecule antagonists of the peroxisome proliferator-activated receptor delta (PPARd) signaling pathway - cell viability counter screen (AID 743213). Also: nearly all actives have a fitted effect of over 50% in size. Also: potency is read from the fitted curve at half-maximal effect. In a few lines: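 Same-well viability: cells pre-incubated 5 h, dosed with compound plus 300 nM L165041, kept 17 h at 37 C, FRET substrate 2 h RT, then CellTiter-Glo 30 min RT and luminescence.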

A short description of assay [13]: qHTS assay to identify small molecule agonists of the farnesoid-X-receptor (FXR) signaling pathway - cell viability counter screen (AID 743218). Also: nearly all actives have a fitted effect of over 45% in size. Also: potency is read from the fitted curve at half-maximal effect. In a few lines:
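Quantitative HTS counter screen measuring ATP-based viability via CellTiter-Glo luminescence in HEK 293T cells carrying a UAS-driven beta-lactamase reporter, after 16 h compound exposure at 37 C.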

The nature of assay [14]: qHTS assay to identify small molecule antagonists of the farnesoid-X-receptor (FXR) signaling pathway - cell viability counter screen (AID 743221; active = well fitted cell-killing curve with a large enough effect in the repeat runs, not every such curve was filed as active; also: nearly all actives have a fitted effect of over 50% in size; also: potency is read from the fitted curve at half-maximal effect). In outline:
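Quantitative HTS of the Tox21 10K library run in parallel with the beta-lactamase reporter read. HEK 293T cells carrying a UAS-driven bla reporter got compound and 50 uM CDCA (final) for 16 h; ATP-based luminescence followed.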

The target in assay [15] is Peroxisome proliferator-activated receptor gamma (Homo sapiens) (UniProt P37231). Briefly: qHTS assay to identify small molecule antagonists of the peroxisome proliferator-activated receptor gamma (PPARg) signaling pathway (AID 743191; calls by dose curve; also: series mostly up to about 63 µM; nearly all actives have a fitted effect of over 30% in size). In a few lines: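 GeneBLAzer PPARg UAS-bla HEK293H cells, 5 h post-plating, exposed to compounds 17 h at 37C. LiveBLAzer B/G FRET substrate added for 1 h at room temperature; beta-lactamase reporter read by fluorescence intensity.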
Sequence of Peroxisome proliferator-activated receptor gamma (Homo sapiens) (P37231 whole entry, looked up): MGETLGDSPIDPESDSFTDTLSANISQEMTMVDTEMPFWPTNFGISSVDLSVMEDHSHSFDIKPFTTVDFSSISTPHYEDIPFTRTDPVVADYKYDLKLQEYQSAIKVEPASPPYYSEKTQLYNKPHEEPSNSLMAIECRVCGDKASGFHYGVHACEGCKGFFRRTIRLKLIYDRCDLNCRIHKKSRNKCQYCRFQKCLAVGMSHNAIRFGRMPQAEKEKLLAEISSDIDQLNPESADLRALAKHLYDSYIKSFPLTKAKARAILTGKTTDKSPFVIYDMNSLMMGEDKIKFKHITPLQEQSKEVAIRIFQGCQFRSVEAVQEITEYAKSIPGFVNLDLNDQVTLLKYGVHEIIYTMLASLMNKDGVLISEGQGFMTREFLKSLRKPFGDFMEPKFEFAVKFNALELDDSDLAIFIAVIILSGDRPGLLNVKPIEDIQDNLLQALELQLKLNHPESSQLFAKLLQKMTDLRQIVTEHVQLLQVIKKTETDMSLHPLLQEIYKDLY

For assay [16], the target named is Vitamin D3 receptor (Homo sapiens) (UniProt P11473). Description: qHTS assay to identify small molecule agonists of the vitamin D receptor (VDR) signaling pathway (AID 743222; calls by dose curve). In outline:
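Tox21 cell reporter format: VDR-bla line, 16 h compound exposure in 5% CO2 at 37C, then fluorescence intensity after 2 h with LiveBLAzer B/G FRET substrate.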

The target is the same in assay [17]. Briefly: qHTS assay to identify small molecule antagonists of the vitamin D receptor (VDR) signaling pathway (AID 743223; active = well fitted inhibition curve with a large enough effect in the signal ratio in the repeat runs, not every such curve was filed as active; the % refers to the signal ratio). In outline: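 Fluorescence from LiveBLAzer B/G FRET substrate, read after 2 h at room temperature, reflects beta-lactamase reporter activity in VDR-bla cells treated 16 h at 37C with compounds and agonist 1alpha,25-dihydroxyvitamin D3 (3 nM final).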

For assay [18], the target named is Bile acid receptor (Homo sapiens) (UniProt Q96RI1). Description: qHTS assay to identify small molecule agonists of the farnesoid-X-receptor (FXR) signaling pathway (AID 743220; active = well fitted activation curve with a large enough effect in the signal ratio in the repeat runs, not every such curve was filed as active; the % refers to the signal ratio). In outline: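 FXR-UAS-bla HEK 293T cells carrying a UAS-driven beta-lactamase reporter were plated for 5 h at 37C/5% CO2, then exposed to DMSO-dissolved Tox21 10K compounds for 16 h at 37C. A LiveBLAzer B/G FRET substrate was loaded for 2 h at room temperature before fluorescence reading.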
Sequence of Bile acid receptor (Homo sapiens) (Q96RI1 whole entry, looked up): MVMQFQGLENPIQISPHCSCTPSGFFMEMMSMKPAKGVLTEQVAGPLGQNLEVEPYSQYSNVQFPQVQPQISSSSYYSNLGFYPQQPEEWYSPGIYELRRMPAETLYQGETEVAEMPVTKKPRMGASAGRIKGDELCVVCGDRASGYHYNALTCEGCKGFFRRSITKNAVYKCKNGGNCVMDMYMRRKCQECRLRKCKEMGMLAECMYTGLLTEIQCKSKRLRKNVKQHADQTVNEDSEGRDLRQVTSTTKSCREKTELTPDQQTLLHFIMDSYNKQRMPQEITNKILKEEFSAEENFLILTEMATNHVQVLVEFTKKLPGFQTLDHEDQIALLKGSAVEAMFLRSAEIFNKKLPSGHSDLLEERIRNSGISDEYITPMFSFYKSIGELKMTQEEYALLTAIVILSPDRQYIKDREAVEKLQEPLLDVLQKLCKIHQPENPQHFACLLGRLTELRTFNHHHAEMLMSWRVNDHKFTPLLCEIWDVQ

Assay [19] deals with Peroxisome proliferator-activated receptor delta (Homo sapiens) (UniProt Q03181). Briefly: qHTS assay to identify small molecule antagonists of the peroxisome proliferator-activated receptor delta (PPARd) signaling pathway (AID 743215; active = well fitted inhibition curve with a large enough effect in the signal ratio in the repeat runs, not every such curve was filed as active; the % refers to the signal ratio;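 also: cells stimulated with agonist L165041 at 300 nM final during compound exposure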; also: potency is read from the fitted curve at half-maximal effect). In a few lines:
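Here, a reporter line (HEK293H, beta-lactamase under a UAS) measures PPARd signaling. Compounds are tested against agonist L165041 at 300 nM final concentration over 17 h at 37 C, with fluorescence read after substrate.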

Assay [20] addresses Bile acid receptor (Homo sapiens) (UniProt Q96RI1). Briefly: qHTS assay to identify small molecule antagonists of the farnesoid-X-receptor (FXR) signaling pathway (AID 743217; active = well fitted inhibition curve with a large enough effect in the signal ratio in the repeat runs, not every such curve was filed as active; the % refers to the signal ratio). In outline:
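Test compounds are pin-transferred onto FXR-bla HEK 293T cells, then chenodeoxycholic acid is added at 50 uM final. After 16 h at 37 °C, LiveBLAzer B/G substrate is applied for 2 h at room temperature and fluorescence read.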

Values joined by “and” are separate entries in the source; they are usually repeats but may differ in a detail not shown here. Identical values can stand only once. Records with an inconclusive call do not appear. Some structures have more than one record in an assay (separate samples or runs), and their calls can disagree. Active and inactive are the calls of the source. Unless noted, calls follow the shape of the dose curve; as a rule, active = well fitted curve in the direction sought with a large enough effect in the repeat runs; inconclusive = weak or mixed curves; inactive = no such curve, though single readings can be large; an effect the other way counts as inactive or inconclusive.
% is scaled to controls: 0 for no effect and ±100 for the full control effect.

Sequence of Peroxisome proliferator-activated receptor delta (Homo sapiens) (Q03181 whole entry, looked up): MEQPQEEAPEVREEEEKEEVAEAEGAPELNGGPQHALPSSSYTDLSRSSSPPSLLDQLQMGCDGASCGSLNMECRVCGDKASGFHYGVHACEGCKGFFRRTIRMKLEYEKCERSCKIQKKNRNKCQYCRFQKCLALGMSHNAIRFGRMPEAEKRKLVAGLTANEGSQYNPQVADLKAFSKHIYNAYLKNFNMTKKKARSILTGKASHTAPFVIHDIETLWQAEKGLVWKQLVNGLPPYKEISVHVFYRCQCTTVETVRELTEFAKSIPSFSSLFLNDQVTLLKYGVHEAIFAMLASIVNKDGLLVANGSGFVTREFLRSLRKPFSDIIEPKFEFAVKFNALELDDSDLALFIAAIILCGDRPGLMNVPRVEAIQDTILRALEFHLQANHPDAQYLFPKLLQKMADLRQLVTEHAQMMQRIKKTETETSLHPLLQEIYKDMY
Sequence of Vitamin D3 receptor (Homo sapiens) (P11473 whole entry, looked up): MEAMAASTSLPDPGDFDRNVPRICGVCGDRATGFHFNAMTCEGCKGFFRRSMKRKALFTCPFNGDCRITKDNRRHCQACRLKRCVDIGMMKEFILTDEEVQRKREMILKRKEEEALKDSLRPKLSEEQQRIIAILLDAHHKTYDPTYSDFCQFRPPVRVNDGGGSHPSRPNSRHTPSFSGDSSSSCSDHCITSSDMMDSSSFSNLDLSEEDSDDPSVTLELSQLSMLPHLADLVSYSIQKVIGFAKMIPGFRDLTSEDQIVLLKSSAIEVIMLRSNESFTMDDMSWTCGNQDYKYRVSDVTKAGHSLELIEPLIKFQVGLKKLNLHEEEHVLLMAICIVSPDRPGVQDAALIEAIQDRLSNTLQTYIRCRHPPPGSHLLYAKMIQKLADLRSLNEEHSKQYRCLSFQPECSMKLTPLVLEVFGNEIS

For `C=CCc1ccc(O)c(OC)c1`, the Potency result in assay [1], in assay [2], in assay [3], in assay [4], in [5] and in assay [6] was “inactive” in each case. Further, the Potency entry in assay [7], in [8], in [10], in assay [11], in assay [12] and in assay [13] was “inactive” in each case. In addition, in assay [14], the Potency result is “inactive”. Besides, the outcome in assay [9] was inactive.
As for `C[C@](N)(Cc1ccc(O)c(O)c1)C(=O)O`, the Potency entry in [1], in assay [2], in [3], in [4], in assay [15] and in [5] was “inactive” in each case. For the same compound, the Potency result in assay [6], in [7], in assay [8], in assay [10], in assay [12] and in [13] was “inactive” in each case. Moreover, the Potency result in [14], in assay [16] and in assay [17] was “inactive” in each case.
As for `C1CCC(C(CC2CCCCN2)C2CCCCC2)CC1` (stereo not given), the Potency was 18.8 µM (active) in assay [1]; 18.8 µM (active) in [3]; 33.5 µM (active) in assay [5]; 29.8 µM (active) in assay [7]; 33.5 µM (active) in assay [8]; 26.6 µM (active) in [10]. Moreover, the Potency in [13] was 23.7 µM (active). Moreover, the Potency result in [2], in [15] and in assay [16] was “inactive” each time.
Take `CCN(Cc1c(F)cccc1Cl)c1c([N+](=O)[O-])cc(C(F)(F)F)cc1[N+](=O)[O-]`: the Potency entry in assay [1], in [2], in [3], in assay [5], in assay [6] and in assay [7] was “inactive” in each case. Moreover, the Potency entry in assay [8], in assay [11] and in [17] was “inactive” in each case. Further, the Potency was 17.4 µM (active) in assay [10], 17.4 µM (active) in assay [12], 19.5 µM (active) in assay [13] and 21.9 µM (active) in assay [14]. For the same compound, in assay [18], the compound was classed as inactive.
As to `CN(C)C(=S)SC(=S)N(C)C`, the Potency in assay [1] was 3.35 µM (active) and 994 nM (active) and 486 nM (active); in assay [3] it was 1.57 µM (active) and 1.09 µM (active); in [10] it was 710 nM (active) and 389 nM (active) and 1.33 µM (active); in assay [12], 3.99 µM (active) and 549 nM (active) and 944 nM (active); in assay [19] it was 0.596 µM (active); in [13], 502 nM (active) and 2.45 µM (active) and 1.68 µM (active). Further, the Potency in assay [14] was 564 nM (active) and 1.68 µM (active). Moreover, the Potency result in assay [2], in assay [15] and in assay [5] was “inactive” each time.
In the case of `CN1CCC[C@H]1c1cccnc1`, the Potency entry in assay [1], in assay [2], in [3], in [4], in assay [15] and in assay [5] was “inactive” throughout. The Potency result in assay [6], in [7], in assay [8], in assay [10], in assay [12] and in [13] was “inactive” each time. Further, the Potency result in assay [14] and in assay [16] was “inactive” throughout.
Take `CCc1nc(N)nc(N)c1-c1ccc(Cl)cc1`: the Potency entry in [1], in assay [2], in assay [3], in assay [5], in assay [8] and in assay [11] was “inactive” each time. Also, the Potency result in assay [12], in [19], in [20] and in assay [16] was “inactive” each time. Also, the Potency in assay [7] is 5.31 µM (active); in assay [14] it was 24.9 µM (active). Moreover, the call in [9] and in assay [18] was inactive.
`CC/C(=C(\c1ccccc1)c1ccc(OCCN(C)C)cc1)c1ccccc1`: the Potency in assay [1] is 27.3 µM (active) [middle of 5 runs]; in [3], “inactive and 61.6 µM (active)”; in assay [7], 19.5 µM (active) and 27.3 µM (active) and 26.6 µM (active); in assay [8], “inactive and 35 µM (active) and 43.6 µM (active)”; in assay [12], 54.9 µM (active) and 17.5 µM (active); in assay [14] it was “inactive and 49.4 µM (active) and 54.9 µM (active)”. Also, the Potency result in assay [2] was “inactive”. The result in [9] was inactive.
Turning to `O=C(Nc1ncc([N+](=O)[O-])s1)c1cccs1`, the Potency in [2] is 2.98 µM (active). In addition, the Potency entry in assay [3], in assay [11], in assay [19], in assay [20] and in [16] was “inactive” throughout. In addition, the compound was classed as inactive in [9] and in [18].
As to `Oc1ccccc1`, the Potency result in [1], in assay [2], in [3], in [5], in assay [6] and in assay [7] was “inactive” each time. The Potency entry in assay [8], in assay [10], in assay [12], in assay [20], in [13] and in assay [14] was “inactive” in each case. Also, in [18], the result was inactive.

These data come from PubChem BioAssay (Tox21).
